Among the data in PubChem BioAssay are z-score and composite z-score values, retold here.

Each structure is given as a SMILES string. Active and inactive are the calls of the source. Unless noted, the rule behind the calls is not given here.

Assay [1] can be described thus: HepG2 liver cancer cell viability effects, profiling panel, resazurin fluorescence, 24 h, PK04 Diversity Set (AID 1172). Note: test concentration not given here. To be noted: higher = more signal. Background: The colour change of resazurin is a common sign of viable cells or microbes.
Assay [2] in a line: basal S. cerevisiae growth modulation, no modifier, primary screen, OD600, strain BY4716, 24 h, basal condition (AID 1173). To be noted: OD600, 24 h, higher = more signal, called active from +8 up or from −8 down.
A short description of assay [3]: MM1S myeloma cell viability, profiling panel, resazurin fluorescence, basal, 24 h, PK04 Diversity Set (AID 1174).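 Note: MM1S multiple myeloma cell line; test concentration not given here.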 The following applies: higher = more signal, called active from +8 up or from −8 down.
Assay [4] has as its target Dihydroorotate dehydrogenase (quinone), mitochondrial (Plasmodium falciparum (isolate 3D7)) (UniProt Q08210). The assay can be described thus: PfDHODH enzyme inhibitors, primary screen, biochemical, C-terminal His tag, absorbance 600 nm (AID 1175).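 Note: recombinant parasite enzyme with a five histidine tag at its C terminus; test concentration not given here.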 The following applies: DCIP absorbance 600 nm, higher = more signal, called active from +8 up or from −8 down.
A short description of assay [5]: P. aeruginosa biofilm formation inhibitors, primary screen, strain PAO1, LB-PBS medium, absorbance 600 nm (AID 1176). Note: test concentration not given here. The following applies: P. aeruginosa PAO1 growth/biofilm, A600, 12 h; higher = more signal.
The nature of assay [6]: S. cerevisiae RM11-1a growth modifiers, primary screen, strain RM11-1a, OD600, basal, 24 h (AID 1177).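 Note: cultures grown under basal conditions with no added stressor; test concentration not given here.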 To be noted: OD600, 24 h, higher = more signal, called active from +8 up or from −8 down.
A short description of assay [7]: E. coli acrAB mutant growth effects, primary screen, E. coli filamentation inducers, strain DRC39, OD650, 24 h (AID 1178).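 Note: growth measured as culture turbidity by optical density at 650 nm; test concentration not given here.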 To be noted: higher = more signal, called active from +8 up or from −8 down.
A short description of assay [8]: E. coli acrAB mutant growth effects, primary screen, E. coli filamentation inducers, strain DRC39, OD650, 48 h (AID 1179).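 Note: screen aims at cell division blockers that make cells filament.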 To be noted: E. coli DRC39 delta-acrAB growth, higher = more signal, called active from +8 up or from −8 down.
Assay [9] can be described thus: RPMI8226 myeloma cell viability, profiling panel, resazurin fluorescence, basal, 24 h, PK04 Diversity Set (AID 1180).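 Note: RPMI8826 multiple myeloma cell line at 5000 cells per well; test concentration not given here.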 To be noted: higher = more signal.
Assay [10] deals with E3 ubiquitin-protein ligase XIAP (Homo sapiens) (UniProt P98170). The assay can be described thus: XIAP binders, primary screen, biophysical, small-molecule microarray, fluorescence 635 nm (AID 1181).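 Note: score merges 667 nm emission and signal to noise over triplicate slides.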 The following applies: small-molecule microarray binding, higher = more signal.
E3 ubiquitin-protein ligase XIAP (Homo sapiens), sequence (P98170 whole entry, looked up): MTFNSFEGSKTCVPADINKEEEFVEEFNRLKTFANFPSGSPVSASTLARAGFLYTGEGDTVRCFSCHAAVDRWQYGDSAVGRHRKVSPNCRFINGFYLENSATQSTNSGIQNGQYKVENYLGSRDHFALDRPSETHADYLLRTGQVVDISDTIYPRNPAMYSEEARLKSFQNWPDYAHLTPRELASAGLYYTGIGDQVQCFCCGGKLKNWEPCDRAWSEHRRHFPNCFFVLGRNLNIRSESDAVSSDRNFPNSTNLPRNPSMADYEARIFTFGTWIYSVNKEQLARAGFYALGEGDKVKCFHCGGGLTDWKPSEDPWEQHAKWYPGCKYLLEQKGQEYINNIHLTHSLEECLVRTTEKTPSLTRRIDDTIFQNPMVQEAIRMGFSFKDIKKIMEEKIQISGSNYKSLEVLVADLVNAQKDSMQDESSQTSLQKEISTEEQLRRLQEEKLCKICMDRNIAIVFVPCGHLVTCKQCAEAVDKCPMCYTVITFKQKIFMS

Dihydroorotate dehydrogenase (quinone), mitochondrial (Plasmodium falciparum (isolate 3D7)), sequence (Q08210 whole entry, looked up): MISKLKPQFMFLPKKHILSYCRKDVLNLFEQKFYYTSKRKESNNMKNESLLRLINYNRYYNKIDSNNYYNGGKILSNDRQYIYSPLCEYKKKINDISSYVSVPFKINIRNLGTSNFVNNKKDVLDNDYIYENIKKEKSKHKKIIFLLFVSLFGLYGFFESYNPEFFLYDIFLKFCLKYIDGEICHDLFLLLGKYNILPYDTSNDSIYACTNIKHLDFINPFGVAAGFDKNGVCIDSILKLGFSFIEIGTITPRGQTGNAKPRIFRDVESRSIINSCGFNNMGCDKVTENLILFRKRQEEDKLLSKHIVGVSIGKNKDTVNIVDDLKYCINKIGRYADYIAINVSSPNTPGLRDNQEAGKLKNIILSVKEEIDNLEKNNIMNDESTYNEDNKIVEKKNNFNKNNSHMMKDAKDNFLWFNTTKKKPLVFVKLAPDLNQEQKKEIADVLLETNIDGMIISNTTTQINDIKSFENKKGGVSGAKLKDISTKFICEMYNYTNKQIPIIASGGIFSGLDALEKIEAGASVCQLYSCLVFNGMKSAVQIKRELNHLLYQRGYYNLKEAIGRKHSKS

On to `CCOC(=O)c1cn(C[C@H](Cc2ccccc2)NC(=O)N[C@H](CO)CCc2oc(C(C)=O)c(C(=O)OC)c2C(=O)OC)nn1`, for which the z-score in assay [1] is -0.756; in assay [2], -2.76 (inactive); in [3], 0.225 (inactive); in assay [5], -0.227 (inactive); in assay [6], -0.669 (inactive); in assay [7], -0.124 (inactive). Moreover, the z-score in assay [8] is -0.356 (inactive); in [9] it was -0.458. Also, the results for the composite z-score in [4] and in assay [10] were -3.55 (inactive) and -0.0835, respectively.
For `C#CCN1[C@@H](Cc2ccccc2)C(=O)O[C@H](Cc2ccccc2)[C@@H]1/C=C/C1CC1`, the z-score in [1] is 0.642; in [2], -0.236 (inactive); in [3], 1.56 (inactive); in assay [5], -0.565 (inactive); in assay [6], 0.0761 (inactive); in assay [7] it was 1.37 (inactive). The z-score in assay [8] is 1.06 (inactive); in [9], 1.62. Also, the results for the composite z-score in assay [4] and in assay [10] were 0.0255 (inactive) and -0.208, respectively.
In the case of `Cc1ccc(S[C@]2(C(=O)NCCCN(C)C)CC(=O)N(Cc3ccccc3C(F)(F)F)[C@@H]2c2ccc(CO)cc2I)cc1`, the z-score was 0.0689 in assay [1]; -4.57 (inactive) in assay [2]; -3.16 (inactive) in assay [3]; -0.0065 (inactive) in assay [5]; -1.55 (inactive) in assay [6]; -0.108 (inactive) in [7]. The z-score in [8] was -0.65 (inactive); in assay [9] it was -1.42. Also, the composite z-score in assay [4] is -0.168 (inactive); in assay [10] it was 0.191.
Turning to `COC(=O)C1=CC(CCCO)=CC(c2cccs2)N(Cc2cc3c(cc2Br)OCO3)C=C1C(=O)OC` (stereo not given), the z-score in [1] was -0.245; in assay [2], -0.23 (inactive); in assay [3] it was 0.182 (inactive); in assay [5], 0.173 (inactive); in assay [6], 1.92 (inactive); in assay [7], 0.404 (inactive). Further, the figures for the z-score in [8] and in assay [9] were -0.372 (inactive) and 0.365, respectively. Moreover, the composite z-score in assay [4] was -0.851 (inactive); in assay [10] it was 0.344.
Regarding `COc1cc(C(O)C2C=CC3C(=O)N(c4ccccc4)C(=O)C3N2Nc2ccccc2F)cc(OC)c1OC` (stereo not given), the z-score in assay [1] was -0.514; in [2], 0.886 (inactive); in assay [3] it was -0.565 (inactive); in [5], 0.437 (inactive); in assay [6], 0.881 (inactive); in [7], -0.631 (inactive). Also, the z-score in assay [8] is -0.765 (inactive); in assay [9], -0.17. In addition, the composite z-score was 0.0998 (inactive) in [4] and 0.081 in assay [10].
For the molecule `CCCC=C(CCC)[C@@H](NC(=O)OCC(C)C)c1ccc(C(=O)OC)cc1`, the z-score in assay [1] is 1.78; in [2] it was 0.463 (inactive); in [3] it was 0.287 (inactive); in assay [5], 0.523 (inactive); in assay [6], -0.578 (inactive); in [7], 0.386 (inactive). The z-score is -0.0328 (inactive) in assay [8] and 0.754 in [9]. The composite z-score is -0.456 (inactive) in [4] and 0.0651 in [10].
For `CC(C)NC(=O)[C@@]1(C)c2ccccc2C(=O)N(Cc2ccccc2)[C@H]1c1ccc(CO)cc1`, the z-score in assay [1] was 0.107; in assay [2], -0.177 (inactive); in [3] it was 0.782 (inactive); in assay [5], 0.5 (inactive); in assay [6], -1.29 (inactive); in assay [7], 0.4 (inactive). Further, the z-score in assay [8] was 0.988 (inactive); in assay [9], 0.453. The composite z-score is -1.48 (inactive) in assay [4] and -0.287 in [10].
For `CCCN1C(=O)[C@]2(CCC(=O)OC(C)(C)C)N=C(c3ccc(OCCCO)cc3)O[C@@H]2c2ccccc21`, the z-score in assay [1] is -0.154; in [2], -0.836 (inactive); in [3], -2.08 (inactive); in assay [5], 3.33 (inactive); in [6], 0.654 (inactive); in assay [7], 1.08 (inactive). For the same molecule, the z-score in assay [8] was 0.0565 (inactive); in assay [9], -2.7. The figures for the composite z-score in assay [4] and in assay [10] were 0.023 (inactive) and 0.118, respectively.
In the case of `COCCOC(=O)N1C(=O)[C@@]2(c3ccccc31)[C@H](c1ccc(O)cc1)N1[C@H](c3ccccc3)[C@H](c3ccccc3)OC(=O)[C@H]1[C@@H]2C(=O)N1CCCCCCC1`, the z-score was 0.0454 in [1]; -0.712 (inactive) in [2]; 0.0065 (inactive) in assay [3]; 1.57 (inactive) in [5]; -0.122 (inactive) in assay [6]; -0.391 (inactive) in assay [7]. The z-score in [8] was -1.88 (inactive); in assay [9], 0.248. In addition, the results for the composite z-score in assay [4] and in [10] were 0.161 (inactive) and 0.587, respectively.
Turning to `C=CCC(OC(C)=O)[C@@H]1[C@@H](N(Cc2ccc(-c3cccc(C(F)(F)F)c3)o2)C(=O)c2ccc(-c3ccccc3)cc2)c2cc(OCCCO)ccc2N1C(=O)c1ccc2ccccc2c1` (stereo not given in full), the z-score is 0.393 in assay [1]; 0.488 (inactive) in [2]; 0.314 (inactive) in [3]; -0.452 (inactive) in [5]; 1.27 (inactive) in [6]; 0.391 (inactive) in assay [7]. Besides, the z-score is 0.412 (inactive) in assay [8] and 0.881 in [9]. Also, the composite z-score was -0.0636 (inactive) in assay [4] and -0.0889 in assay [10].
With `CC1CC/C=C\[C@H]2OC34C=CCN(CCN5CCOCC5)C(=O)[C@H]3N(CCCO)C(=O)[C@@H]4C2C(=O)O1` (stereo not given in full), the z-score in assay [1] was -0.505; in assay [2] it was 0.356 (inactive); in assay [3] it was -0.431 (inactive); in assay [5], 0.233 (inactive); in assay [6], 0.296 (inactive); in assay [7] it was -0.47 (inactive). In addition, the values for the z-score in assay [8] and in assay [9] were -0.496 (inactive) and -0.479, respectively. Moreover, the composite z-score in [4] was 0.199 (inactive); in assay [10], 0.158.
Take `CCCCC(O)C1C=CC2C(=O)N(c3ccccc3)C(=O)C2N1Nc1ccc(C#N)cc1` (stereo not given): the z-score in [1] is -0.438; in assay [2], -1.03 (inactive); in [3], 0.0125 (inactive); in assay [5], 0.999 (inactive); in assay [6], 0.63 (inactive); in assay [7], 0.172 (inactive). The z-score in [8] is -0.465 (inactive); in [9], 0.628. The composite z-score is 0.318 (inactive) in assay [4] and 0.169 in assay [10].
On to `CCC(CC)C(O)C1C=CC2C(=O)N(c3ccccc3)C(=O)C2N1Nc1ccccc1F` (stereo not given), for which the z-score in assay [1] was 0.85; in assay [2], 0.153 (inactive); in assay [3], -0.0479 (inactive); in assay [5] it was 0.67 (inactive); in assay [6], -0.0886 (inactive); in assay [7], -0.551 (inactive). The figures for the z-score in assay [8] and in assay [9] were 0.164 (inactive) and 0.181, respectively. Besides, the composite z-score was 1.57 (inactive) in assay [4] and 0.172 in [10].
